Source: PubChem BioAssay (National Center for Advancing Translational Sciences (NCATS))
FMDV inh: blocks foot and mouth disease virus. FMDV antiviral cell-based qHTS. Potency, µM (titrated, usually from 57.9 µM), inactives show at the highest dose activity change, negative = inhibition, usual class: inhibitors. 1.2% of 410,000 active; calls by dose curve; tested in HEK293T cells; also: read-out not given here; nearly all actives have a fitted effect of over 45% in size
VACV mCherry inh: inhibitors of vaccinia virus infection (mCherry reporter signal). Vaccinia virus mCherry reporter infection, fluorescence. 0.63% of 310,000 active. Potency, µM (top dose mostly 36.5 µM), without a hit: at the top dose activity change, negative = inhibition, actives largely listed as inhibitors. AID 720579; calls by dose curve; tested in A549 cells; also: nearly all actives have a fitted effect of over 35% in size
LASV entry inh: Lassa virus entry inhibition; 1.2% of 300,000 active; Potency, µM (highest dose often 37.9 µM), inactives show at the highest dose activity change, negative = inhibition, usual class: inhibitors; Lassa virus pseudotype entry inhibition, cell reporter; calls by dose curve; tested in HEK293 cells; also: nearly all actives have a fitted effect of over 50% in size
Marburg entry inh: inhibitors of Marburg virus binding or cell entry; Marburg virus pseudotyped entry inhibition, cell reporter; Potency, µM (highest dose often 37.8 µM), inactives show at the highest dose activity change, negative = inhibition, most hits filed as inhibitors; 1.8% of 300,000 active; calls by dose curve; tested in HEK293 cells
Vaccinia Venus: vaccinia inhibition (Venus reporter); Vaccinia virus Venus reporter expression, fluorescence; Potency, µM (top dose mostly 36.5 µM), without a hit: at the top dose activity change, negative = inhibition, most hits filed as inhibitors; 0.46% of 330,000 active; AID 720580; calls by dose curve; tested in A549 cells; also: nearly all actives have a fitted effect of over 30% in size
HCV inhibitor: blocks hepatitis C virus; 3.4% of 340,000 active; Potency, µM (highest dose often 41.8 µM), for inactives: at the top dose activity change, negative = inhibition, most hits filed as inhibitors; Huh7.5.1 HCVcc-Cre infection, luciferase reporter, 44 h; active = well fitted inhibition curve with a large enough effect; inconclusive = small, poorly fitted or top-dose-only effect, or another doubt; inactive = no such curve, though single readings can be large or run the other way
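Cells (1,000/well) were plated 4 h before compound, then infected with HCVcc-Cre virus (~0.5 moi). After 44 h further culture, infection was read as luciferase luminescence following a 15 min substrate incubation at room temperature.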
Starred values were filed as active, the others as inactive; i = inactive; ? = inconclusive; nt = no result given; [ ] = remark or other dose. Rows were chosen to be rich in hits. Some 5.3% of all compounds tested hit in one or more screens of this group. % is scaled to controls: 0 for no effect and ±100 for the full control effect; potency is read from the fitted curve at half-maximal effect.

SMILES | FMDV inh | VACV mCherry inh | LASV entry inh | Marburg entry inh | Vaccinia Venus | HCV inhibitor
O=C(/C=C/c1ccncc1)c1ccc2c(c1)OCCO2 | 28µM* | -8% | ? | 14µM* | -22% | -4%
CC(C)CO/N=C1\C[C@@H](O)[C@@H](O)[C@@H]2[C@@H]3C(=O)N(Cc4ccc5c(c4)OCO5)C(=O)[C@@H]3CC[C@H]12 | nt | nt | nt | -30%[14.2 µM] | nt | nt
COC(=O)C1=C(C)N(Cc2ccccc2)C(=NCCc2ccccn2)NC1c1cccc(F)c1 (stereo not given) | nt | nt | nt | -21%[14.2 µM] | nt | nt
COC(=O)c1cccc(NC(=O)CSc2nc3cccnc3n2C)c1 | 16µM* | -23% | -27% | ? | ? | 14µM*
CCN(CC)C(=O)C1=C(C)Nc2nc3ccccc3n2C1c1cccc(Cl)c1 (stereo not given) | -28% | -17% | 10%[46.1 µM] | -9%[46.1 µM] | -9% | nt
CCS(=O)(=O)c1ncc(Cl)c(C(=O)N(Cc2ccccc2)Cc2ccco2)n1 | 14µM* | -14%[7.34 µM] | ? | ? | -10%[7.34 µM] | nt
COc1cc2c3c(c1)C(C)=CC(C)(C)N3C(=O)C2=O | 30% | -22% | 3% | ? | 0% | -10%
O=C(Cn1cnc2c(OCc3ccccc3)ncnc21)NCCCN1CCCC1=O | -16% | -13% | nt | nt | 5% | 0.56µM*
COc1ccc(NC(=O)CN(c2ccc([N+](=O)[O-])cc2)S(=O)(=O)c2ccccc2)cc1 | -7% | ? | ? | ? | ? | ?
CCCC1O[C@@H]2C[C@H]3[C@@H]4CCC5=CC(=O)C=C[C@]5(C)C4[C@@H](O)C[C@]3(C)[C@]2(C(=O)CO)O1 (stereo not given in full) | nt | nt | nt | 3.2µM* | nt | nt
COC(=O)c1ccc(NC(=O)C(=O)NCC(c2cccnc2)N2CCN(c3ccccc3)CC2)cc1 (stereo not given) | -9% | -17% | -9%[46.1 µM] | nt | -17% | nt
O=C(NCCCn1ccnc1)c1nn2c(C(F)(F)F)cc(-c3ccccc3)nc2c1Cl | -18% | i | 3% | ? | -29% | 10µM*
CCOC(=S)SCC(=O)N1CCc2cc(OC)ccc2C1C1C(=O)CCCC1=O (stereo not given) | -16% | nt | nt | nt | nt | 21%
COc1cc(N2C(=O)C=CC2=O)c(OC)cc1Cl | 35µM* | -1% | ? | ? | -22% | ?
Cc1ccc(F)cc1NC(=O)c1ccc(Cn2nc(N3CCN(c4ccccc4)CC3)ccc2=O)o1 | 35µM* | ? | ? | nt | ? | nt
Cc1cc(C)n(-c2ccc(C(=O)Nc3ccc(C)c(S(=O)(=O)N(C)C)c3)cc2)n1 | 16µM* | ? | ? | ? | ? | 10µM*
O=C(CSC1=NNC(c2ccccn2)S1)Nc1ccccc1 (stereo not given) | 4% | nt | nt | nt | nt | 14µM*
O=C(c1ccco1)N(CCCN1CCOCC1)c1nc(-c2ccc(F)cc2)cs1 | nt | -18% | ? | ? | ? | 11µM*
O=C(c1ccco1)N1CCN(Cc2cc(=O)c(OCc3cccc(F)c3)co2)CC1 | 11% | 0% | 12% | ? | 8% | 14%
Cc1csc(NC(=O)c2ccc3ccccc3n2)n1 | -37% | -9% | ? | ? | -13% | ?
COCc1c(C(=O)N2CCCCC2c2cccnc2)cnn1-c1ncc2c(n1)-c1ccccc1CCC2 (stereo not given) | -17% | -20% | nt | nt | -4% | nt
O=C1N[C@H](Cc2ccccc2)C(=O)N1Cc1cccc2ccccc12 | nt | nt | ? | -23%[14.2 µM] | nt | nt
O=C(c1ccc2c(=O)n(CCc3ccccc3)c(=O)[nH]c2c1)N1CCN(c2ccc(F)cc2)CC1 | 11µM* | ? | ? | ? | 0% | ?
O=C(c1ccc2c(=O)n(CCc3ccccc3)c(=O)[nH]c2c1)N1CCN(c2ccc(Cl)cc2)CC1 | 16µM* | -28% | ? | ? | -30% | nt
Cc1nc(N=Nc2cc([N+](=O)[O-])ccc2Cl)c(COP(=O)(O)O)c(C=O)c1O | 9% | nt | nt | nt | nt | nt
SMILES | FMDV inh | VACV mCherry inh | LASV entry inh | Marburg entry inh | Vaccinia Venus | HCV inhibitor
COc1ccc(-n2nc(C(=O)NCC(=O)NC3CCCCC3)c3ccccc3c2=O)c(OC)c1 | 1% | -15% | 13µM* | ? | -3% | 22%
COc1ccc(N2C(=O)CCSC23C(=O)N(Cc2ccc(F)cc2)c2ccccc23)cc1Cl (stereo not given) | 0% | ? | ? | nt | ? | nt
O=C(Nc1nccs1)c1sc2ccccc2c1Cl | 0% | -17%[1.46 µM] | 13µM* | 7.1µM* | -25% | ?
Cc1ccc(C(C)C)c(OCC(=O)Nc2ccc(N3CCOCC3)cc2N2CCOCC2)c1 | 0% | -13% | -16% | ? | -15% | 32µM*
O=C1CCc2ccc(OCCCCN3CCN(c4cccc(Cl)c4Cl)CC3)cc2N1 | 20µM* | ? | nt | nt | -28% | -15%
N#CCCn1cc(/C=N/O)c(-c2ccccc2)n1 | 8% | nt | 8% | 1% | nt | 10%
CCCCCCCCCCCCCCCCCCN(CCCCCCCCCCCCCCCCCC)c1ccccc1 | nt | i | nt | nt | -20% | nt
CN(C)CCNc1nc2sc3c(c2c(=O)n1Cc1ccccc1)CCCCC3 | -7% | -9% | 8% | 10µM* | -9% | 11µM*
COc1ccccc1NS(=O)(=O)c1cc(N)ccc1N1CCOCC1 | 19% | -23% | 23% | 1% | -13% | ?
CCCCCCCCN1C(=O)[C@H](CC(=O)N2CCN(C(=O)c3ccco3)CC2)C[C@@]2(C(=O)OC)CC(C)(C)CC=C12 | -23% | 4% | nt | nt | -25% | nt
NCCNc1ccc(C(=O)N2c3ccccc3Sc3ccccc32)cc1[N+](=O)[O-] | ? | -5% | ? | ? | -23% | 11µM*
Oc1ccc(/C=N/Nc2ncc(Br)cn2)c(O)c1 | 10% | 2.5µM* | ? | ? | ? | ?
CCOC(=O)c1ccc(NC(=O)c2cccn(Cc3ccccc3F)c2=O)cc1 | ? | -21% | -19%[46.1 µM] | nt | -21% | nt
CCOC(=O)c1ccccc1NC(=O)c1sc2nc3n(c(=O)c2c1C)CCCC3 | -7% | -5% | ? | nt | 0% | nt
O=C(NCc1cccnc1)C1CCN(C(=O)c2ccc(Cl)cc2Cl)CC1 | -20% | -19% | 1% | 0% | -7% | 5%
CN1CCN(CCCNC(=O)Cn2c(-c3cccs3)cc3cc(Cl)ccc32)CC1 | -13% | -9% | -23%[46.1 µM] | nt | -13% | nt
CCc1ccccc1NC(=O)c1cc(S(=O)(=O)N2CCc3ccccc32)cn1C | ? | -14% | nt | nt | -18% | 5%
Cc1nc2ccccc2c(=O)n1-c1ccc(C(=O)O)cc1 | 37% | 3%[7.34 µM] | nt | nt | 7%[7.34 µM] | -1%
NC(=S)n1[nH]c(-c2ccc([N+](=O)[O-])cc2)c(N=Nc2ccc(Cl)cc2)c1=O | ? | ? | ? | ? | ? | 6.3µM*
CN(C)c1ccc(C=C2C=Cc3ccccc32)cc1 | -1% | i | 6.3µM* | -25% | -17% | -14%
C[C@H]1CN([C@@H](C)CO)C(=O)Cc2cc(NC(=O)CCC(F)(F)F)ccc2O[C@H]1CN(C)Cc1ccc(-c2ccccc2)cc1 | -25% | 11µM* | nt | nt | ? | ?
CN(C(=O)c1cccc(NC(=O)Cc2ccc(NC(=O)C3CCCN(C(=O)CCc4ccccc4)C3)cc2)c1)C1CCC1 (stereo not given) | 18µM* | ? | nt | nt | ? | -7%[8.37 µM]
